# Calls of active or inactive are those of the source. Unless noted, the rule behind the calls is not given here.
# What was measured:
# [1] = tested on: Wnt5a (protein binding on small-molecule microarray); test: small molecules binding Wnt5a protein – biophysical, small-molecule microarray, 635/667 nm fluorescence, primary screen (AID 1142); conditions: 635 nm fluorescence, higher = more signal;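 note: fluorescence read at 667 nm with signal to noise per printed feature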
# [2] = ATP-based viability of Huh7 replicon cells – cell-based, CellTiter-Glo luminescence, basal, 48 h, cytotoxicity control for HCV replication inhibitor project, primary screen (AID 1143); conditions: higher = more signal, called active from +8 up or from −8 down;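 note: Huh7 hepatoma cells carrying a hepatitis C replication reporter with no stimulus; test concentration not given here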
# [3] = Pseudomonas biofilm growth suppression – PAO1 strain, BacTiter-Glo luminescence, LB-PBS, primary screen (AID 1144); conditions: P. aeruginosa PAO1 biofilm, 12 h, higher = more signal
# [4] = basal CRE-LacZ reporter activity in PC12 – cell-based, unstimulated, primary screen (AID 1145); conditions: no forskolin, luminescence, 4.5 h, higher = more signal, called active from +8 up or from −8 down
# [5] = forskolin-driven CRE-LacZ activity in PC12 – cell-based, CRE-LacZ reporter, forskolin-stimulated, primary screen (AID 1146); conditions: luminescence, 4.5 h, higher = more signal, called active from +8 up or from −8 down;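 note: PC12 cells with 6xCRE LacZ reporter stimulated by forskolin 10 µM; beta-galactosidase reporter signal reflecting CREB driven transcription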
# [6] = target: Streptavidin (Streptomyces avidinii) (UniProt P22629); test: compounds binding control protein streptavidin – biophysical, small-molecule microarray, 635/667 nm fluorescence, artefact control for SMM compound annotation, primary screen (AID 1147); conditions: higher = more signal;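 note: signal reflects streptavidin binding to arrayed compounds as a control protein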
# Chain of Streptavidin (Streptomyces avidinii) (P22629 whole entry, looked up): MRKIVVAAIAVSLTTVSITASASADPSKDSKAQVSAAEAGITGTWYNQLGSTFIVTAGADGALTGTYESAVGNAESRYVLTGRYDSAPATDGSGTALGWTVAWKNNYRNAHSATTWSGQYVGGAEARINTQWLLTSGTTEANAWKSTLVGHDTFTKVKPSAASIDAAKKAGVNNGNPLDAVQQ
# [7] = probe aInhba binding on compound microarray – biochemical, small-molecule microarray, 635/667 nm fluorescence, primary screen (AID 1148); conditions: higher = more signal;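 note: score merges 667nm spot fluorescence with signal-to-noise for antibody binding to printed compounds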
# Torsin-1A (Homo sapiens) [8] = target: Torsin-1A (Homo sapiens) (UniProt O14656); test: TOR1A wild-type binding on microarray – cell lysate, small-molecule microarray, lysate, 635/667 nm, primary screen (AID 1149); conditions: COS7 hTOR1A-WT lysate, 635 nm fluorescence, higher = more signal
# Chain of Torsin-1A (Homo sapiens) (O14656 whole entry, looked up): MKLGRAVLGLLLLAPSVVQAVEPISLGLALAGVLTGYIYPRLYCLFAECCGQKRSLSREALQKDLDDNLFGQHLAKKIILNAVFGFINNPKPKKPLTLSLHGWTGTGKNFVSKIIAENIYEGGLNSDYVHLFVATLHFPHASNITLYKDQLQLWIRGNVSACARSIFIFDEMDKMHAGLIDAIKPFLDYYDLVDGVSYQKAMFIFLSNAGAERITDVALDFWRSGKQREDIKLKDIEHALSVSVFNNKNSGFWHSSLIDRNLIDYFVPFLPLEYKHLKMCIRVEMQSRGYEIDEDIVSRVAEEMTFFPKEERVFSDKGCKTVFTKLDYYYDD
# Torsin-1A (Homo sapiens) [9] = target: Torsin-1A (Homo sapiens) (UniProt O14656); test: torsin A mutant lysate binding on microarrays – cell lysate, small-molecule microarray, COS7 lysate, 635/667 nm fluorescence, primary screen (AID 1150); conditions: COS7 hTOR1A mutant lysate, 635 nm fluorescence, higher = more signal;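 note: score pools 667 nm emission and signal to noise measuring lysate protein binding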
# [10] = tested on: Sonic hedgehog protein (Shh); test: Sonic hedgehog microarray binding compounds – biochemical, small-molecule microarray, 635/667 nm fluorescence, primary screen (AID 1151); conditions: 635 nm fluorescence, higher = more signal;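 note: Shh protein binding to compounds spotted on small-molecule microarray slides; score combines spot fluorescence intensity with signal-to-noise across triplicate slides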
# [11] = optical density shifts of acrAB sulA E. coli – strain DRC41, OD650, 48 h, E. coli filamentation inducer project, primary screen (AID 1152); conditions: higher = more signal, called active from +8 up or from −8 down;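 note: E. coli MC1000 strain DRC41 lacking acrAB efflux pump and sulA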
# [12] = probe aLefty1 binding on compound microarray – biochemical, small-molecule microarray, 635/667 nm fluorescence, primary screen (AID 1153); conditions: higher = more signal;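 note: score merges spot fluorescence with signal-to-noise ratio from the scanned slide images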
# [13] = plasmodial surface anion channel blockers, osmotic lysis – cell-based, P. falciparum Indochina, OD700, 1 h, primary screen (AID 1154); conditions: P. falciparum Indochina infected RBC osmotic lysis, higher = more signal, called active from +8 up or from −8 down
# [14] = plasmodial surface anion channel blockers, osmotic lysis – cell-based, P. falciparum Indochina, OD700, 2 h, primary screen (AID 1155);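 note: lysis reports solute entry through the parasite surface anion channel PSAC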; conditions: P. falciparum Indochina infected erythrocytes, higher = more signal, called active from +8 up or from −8 down
# [15] = changes in parasitized red cell lysis, either direction – P. falciparum Indochina, OD700, 3 h, PSAC antagonist project, primary screen (AID 1156); conditions: P. falciparum-infected erythrocytes, osmotic lysis, higher = more signal, called active from +8 up or from −8 down
# [16] = plasmodial surface anion channel blockers, osmotic lysis – cell-based, P. falciparum Indochina, OD700, 18 h, primary screen (AID 1157); conditions: P. falciparum Indochina infected erythrocytes, osmotic lysis OD700, 18 h; higher = more signal, called active from +8 up or from −8 down
# [17] = S6 kinase pathway phospho-S6 level changes – cell-based, A549, cytoblot, luminescence, serum-stimulated, primary screen (AID 1158); conditions: 5 h, higher = more signal;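 note: serum-stimulated A549 lung adenocarcinoma cells; signal is phosphorylated S6 detected by cytoblot immunostaining with HRP secondary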
# [18] = target: NADPH oxidase 2 (Homo sapiens) (UniProt P04839); test: compounds shifting NOX2 Amplex Red fluorescence – cell-based, HEK293-NOX2, PMA-stimulated, NOX inhibitor project, primary screen (AID 1159); conditions: 45 min, higher = more signal, called active from +8 up or from −8 down; note: test concentration not given here
# Chain of NADPH oxidase 2 (Homo sapiens) (P04839 whole entry, looked up): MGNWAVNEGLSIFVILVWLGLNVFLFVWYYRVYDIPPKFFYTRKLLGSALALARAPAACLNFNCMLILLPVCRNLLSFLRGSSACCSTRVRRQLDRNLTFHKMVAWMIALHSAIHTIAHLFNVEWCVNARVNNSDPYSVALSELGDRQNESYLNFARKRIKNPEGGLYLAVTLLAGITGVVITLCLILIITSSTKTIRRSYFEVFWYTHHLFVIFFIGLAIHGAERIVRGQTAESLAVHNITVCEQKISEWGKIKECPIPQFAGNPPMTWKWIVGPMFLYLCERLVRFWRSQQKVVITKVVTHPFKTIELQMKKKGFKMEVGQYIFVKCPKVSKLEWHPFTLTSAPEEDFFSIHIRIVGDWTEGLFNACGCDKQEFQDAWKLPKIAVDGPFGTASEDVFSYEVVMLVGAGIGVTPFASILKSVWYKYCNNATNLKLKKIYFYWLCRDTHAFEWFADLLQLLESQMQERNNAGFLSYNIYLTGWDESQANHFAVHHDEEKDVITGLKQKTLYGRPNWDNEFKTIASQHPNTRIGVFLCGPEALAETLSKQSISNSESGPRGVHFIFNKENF
# [19] = target: NADPH oxidase 4 (Homo sapiens) (UniProt Q9NPH5); test: compounds shifting NOX4 Amplex Red fluorescence – cell-based, HEK293-NOX4, tetracycline-induced, NOX inhibitor project, primary screen (AID 1160); conditions: HEK293-NOX4, Amplex Red H2O2 fluorescence, 45 min; higher = more signal, called active from +8 up or from −8 down
# Chain of NADPH oxidase 4 (Homo sapiens) (Q9NPH5 whole entry, looked up): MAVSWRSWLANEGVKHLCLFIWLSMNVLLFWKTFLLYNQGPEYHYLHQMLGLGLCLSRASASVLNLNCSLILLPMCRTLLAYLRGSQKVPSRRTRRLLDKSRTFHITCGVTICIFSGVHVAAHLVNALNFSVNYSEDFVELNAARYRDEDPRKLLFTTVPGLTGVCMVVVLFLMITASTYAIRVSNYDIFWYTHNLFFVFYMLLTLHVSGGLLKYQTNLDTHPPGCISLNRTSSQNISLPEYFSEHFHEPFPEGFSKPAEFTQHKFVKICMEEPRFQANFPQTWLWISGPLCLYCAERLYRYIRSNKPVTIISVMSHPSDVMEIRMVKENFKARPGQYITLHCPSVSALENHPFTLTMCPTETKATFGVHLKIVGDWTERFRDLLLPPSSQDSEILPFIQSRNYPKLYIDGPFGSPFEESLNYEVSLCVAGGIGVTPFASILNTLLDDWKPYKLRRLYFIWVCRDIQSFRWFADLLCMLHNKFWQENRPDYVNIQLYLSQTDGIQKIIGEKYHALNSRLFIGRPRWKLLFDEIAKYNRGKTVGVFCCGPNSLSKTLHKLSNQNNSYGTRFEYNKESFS
# [20] = target: NADPH oxidase 5 (Homo sapiens) (UniProt Q96PH1); test: compounds shifting NOX5 Amplex Red fluorescence – cell-based, HEK293-NOX5, NOX inhibitor project, primary screen (AID 1161); conditions: HEK293-NOX5, ionomycin, 45 min, higher = more signal
# Chain of NADPH oxidase 5 (Homo sapiens) (Q96PH1 whole entry, looked up): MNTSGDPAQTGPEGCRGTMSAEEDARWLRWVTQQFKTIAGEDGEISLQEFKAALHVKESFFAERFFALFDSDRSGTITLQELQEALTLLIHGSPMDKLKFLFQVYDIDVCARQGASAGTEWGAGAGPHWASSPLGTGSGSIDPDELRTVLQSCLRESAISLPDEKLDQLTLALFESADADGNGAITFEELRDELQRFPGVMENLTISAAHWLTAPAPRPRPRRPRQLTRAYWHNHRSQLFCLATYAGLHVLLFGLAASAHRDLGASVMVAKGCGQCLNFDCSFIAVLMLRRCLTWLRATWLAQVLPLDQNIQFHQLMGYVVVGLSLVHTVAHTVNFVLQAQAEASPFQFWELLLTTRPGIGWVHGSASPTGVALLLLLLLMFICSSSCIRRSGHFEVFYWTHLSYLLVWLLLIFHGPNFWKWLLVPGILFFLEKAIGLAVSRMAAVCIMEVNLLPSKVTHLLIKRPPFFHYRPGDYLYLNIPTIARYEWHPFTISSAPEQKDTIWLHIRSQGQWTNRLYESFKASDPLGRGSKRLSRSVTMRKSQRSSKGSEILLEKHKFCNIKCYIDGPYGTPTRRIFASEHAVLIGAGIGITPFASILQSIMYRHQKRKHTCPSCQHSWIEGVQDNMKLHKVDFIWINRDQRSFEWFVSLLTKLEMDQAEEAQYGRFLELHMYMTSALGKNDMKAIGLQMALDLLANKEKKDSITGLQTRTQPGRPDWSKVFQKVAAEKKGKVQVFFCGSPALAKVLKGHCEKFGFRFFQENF
Structure (SMILES),composite z-score [1],z-score [2],z-score [3],z-score [4],z-score [5],composite z-score [6],composite z-score [7],composite z-score (Torsin-1A (Homo sapiens) [8]),composite z-score (Torsin-1A (Homo sapiens) [9]),composite z-score [10],z-score [11],composite z-score [12],z-score [13],z-score [14],z-score [15],z-score [16],z-score [17],z-score [18],z-score [19],z-score [20]
COc1ccc([Si](C)(C)[C@@H]2[C@@H](CC(=O)N(CCO)Cc3ccccc3)O[C@]3(C(=O)N(Cc4cccc(N5CCOC5=O)c4)c4ccccc43)[C@H]2C)cc1,-0.129,-5.47 (inactive),-0.122 (inactive),0.748 (inactive),-0.62 (inactive),-0.121,-0.176,0.787,0.347,1.52,-0.179 (inactive),0.677,5.73 (inactive),1.14 (inactive),-0.0706 (inactive),0.843 (inactive),0.475,1.08 (inactive),1.35 (inactive),1.75
COC(=O)[C@@]1(Cc2ccccc2)[C@H]2c3cc(C(=O)N(C)C)n(CCc4ccc(O)c(OC)c4)c3C[C@H]2CN1C(=O)c1ccccc1,1.01,0.394 (inactive),0.333 (inactive),0.201 (inactive),0.334 (inactive),0.545,1.07,0.0405,0.212,-0.0598,-0.873 (inactive),1.11,0.318 (inactive),0.277 (inactive),-0.692 (inactive),0.667 (inactive),-0.565,0.0564 (inactive),-0.485 (inactive),-0.207
C[N+](C)(C)CCCCCCNC(=O)[C@H]1C[C@H]2C(=O)N[C@@H](Cc3ccccc3)C(=O)N2[C@H]1c1ccc(O)cc1,0.121,-0.56 (inactive),0.271 (inactive),-1.08 (inactive),-0.227 (inactive),-0.215,-0.0695,0.561,0.313,1.94,0.796 (inactive),-0.0475,6.4 (inactive),1.3 (inactive),-0.194 (inactive),0.374 (inactive),-0.0246,0.847 (inactive),1.13 (inactive),-0.0901
CC(c1ccccc1)C(O)C1C=CC2C(=O)N(c3ccccc3)C(=O)C2N1Nc1ccc([N+](=O)[O-])cc1 (stereo not given),0.523,-0.664 (inactive),-1.53 (inactive),-0.48 (inactive),0.624 (inactive),0.656,0.118,0.971,0.29,0.513,0.179 (inactive),0.175,20.8 (active),5.25 (inactive),0.283 (inactive),1.61 (inactive),-0.438,-0.7 (inactive),-1.18 (inactive),-1.38
O=C(CS)NCCCCCCNC(=O)[C@H]1C[C@H]2C(=O)N[C@@H](Cc3ccccc3)C(=O)N2[C@H]1c1ccc(O)cc1,0.491,0.167 (inactive),-0.31 (inactive),0.822 (inactive),0.368 (inactive),-0.513,-0.162,1.08,0.768,1.62,-0.558 (inactive),-0.54,8.58 (active),1.21 (inactive),-0.177 (inactive),0.767 (inactive),-0.0427,0.593 (inactive),-0.0574 (inactive),1.08
CCCCO[C@H]1C[C@H]2C(I)=C[C@@H]1C(=O)[C@]21CO1,-0.0784,-0.232 (inactive),0.0666 (inactive),0.496 (inactive),0.672 (inactive),-0.258,-0.161,-0.336,-0.145,0.816,-1.55 (inactive),-0.369,-0.0445 (inactive),0.18 (inactive),-0.163 (inactive),-0.16 (inactive),-0.408,0.0778 (inactive),0.609 (inactive),-0.383
CCOC(=O)c1ccc(NC(=O)O[C@H]2[C@H](OC(=O)Nc3ccc4c(c3)OCO4)[C@@H](OC(=O)Nc3ccc4c(c3)OCO4)[C@@H](OC)O[C@@H]2CO)cc1,0.332,-1.23 (inactive),0.164 (inactive),0.148 (inactive),-0.557 (inactive),0.398,0.38,0.164,0.676,1.73,0.113 (inactive),0.325,10.4 (active),1.31 (inactive),0.843 (inactive),0.593 (inactive),0.0796,-3.35 (inactive),-0.689 (inactive),-1.77
COC(=O)[C@@]1(Cc2ccccc2N=[N+]=[N-])N=C(c2ccc(OCCCO)cc2)O[C@H]1c1ccccc1N=[N+]=[N-],0.323,-5.44 (inactive),-0.455 (inactive),1.53 (inactive),0.237 (inactive),0.169,0.221,-0.266,0.0067,0.58,1.24 (inactive),0.373,24.9 (active),13.3 (active),0.531 (inactive),3.93 (inactive),0.342,-1.58 (inactive),0.802 (inactive),-0.833

# Reference: PubChem BioAssay
